This is part of a sample that, as a whole, favours compounds with a hit. Of some 83,000 tested, about 20% had one in any assay.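 Single-concentration screen, 48 h exposure, 96-well plates. Endpoint: percent growth. Below 10 = active.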 A number with no mark means an inactive call. Active and inactive are the calls of the source.
What follows are molecules tested on U251 CNS (assay: NCI-60 one-dose screen, 48 h (100 = growth as untreated, 0 = no growth, -100 = all killed)). Conditions: 10 µM unless noted.

Structure (SMILES)	growth
Cc1nn(-c2ccccc2)c(Oc2ccc(Cl)cc2)c1/C=N\N=c1/sc2ccccc2n1C	86.9%
CC(C)Sc1nc(NNC(N)=S)c(C#N)c(-c2ccc(F)cc2)n1	95%
NC(=O)c1ccc[n+](Cc2ccc(Cl)cc2Cl)c1	89.6%
CCCCCCCC/C=C\CCCCCCCCOc1ccccc1CC(=O)NCC[N+](C)(C)C	12.7%
O=C1Nc2ccccc2/C1=C/c1cn(C(=O)c2ccc(Cl)cc2)c2ccccc12	99.4%
O=C1/C(=C\c2cccnc2)SC(=S)N1CCc1ccc(O)cc1	68.3%
COc1ccc(C2C(c3nn[nH]n3)=C(N)Oc3c2ccc2ccccc32)cc1 (stereo unspecified)	73.3%
COc1ccc(NC(=O)CSc2nnc(-c3cc(-c4ccc(S(N)(=O)=O)cc4)nc4ccccc34)n2-c2ccccc2)cc1	85.5%
COc1ccc(-c2csc(C3=C(O)CN(C(C)C)C3=N)n2)cc1OC	98.3%
Cn1cc(-c2csc(-c3ccccc3)n2)c2cccnc21	-33.8% [100 µM] (active)
CCN1CCN(c2cc(C)nc(NCc3cc(Nc4ccnc5cc(Cl)ccc45)ccc3F)n2)CC1	59.8%
C#CCOc1nc(C)cc(C)c1C#N	98.1%
Cc1cc(O)c(C2=NN(c3ccc(S(N)(=O)=O)cc3)C(c3ccccc3Cl)C2)cc1Cl (stereo unspecified)	7.79% (active)
N#Cc1c(-c2cccc(Cl)c2)cc(-c2cccc(Cl)c2)[nH]c1=O	74.7%
N=c1sc(Cc2ccc(Cl)cc2)cn1CC(=O)c1ccc(F)cc1	79.4%
COc1cc(CCC[P+](c2ccccc2)(c2ccccc2)c2ccccc2)cc2c1OCO2	23.9%
CCCCc1ccc(Nc2ccc(Nc3ccc(CCCC)cc3S(=O)(=O)O)c3c2C(=O)c2ccccc2C3=O)c(S(=O)(=O)O)c1	103%
COc1ccc2occ(C3=C(c4c[nH]c5ccccc45)C(=O)N(O)C3=O)c2c1	91.7%
CC1(C)OC2C(CO[Si](C)(C)C(C)(C)C)OC(n3c(I)c(C#C[Si](C)(C)C)c(=O)[nH]c3=O)C2O1 (stereo unspecified)	88.4%

Structure (SMILES)	growth
Cc1ccc(S(=O)(=O)NCC[C@@H]2C[C@H]2c2cc3ccccc3s2)cc1	98.6%
NC[C@H](O)c1ccc(O)c(O)c1	106%
C=C(C)[C@@H]1CC[C@]2(C(=O)NC3CCCCC3)CC[C@]3(C)[C@H](CC[C@@H]4[C@@]5(C)CCC(=O)C(C)(C)[C@@H]5CC[C@]43C)[C@@H]12	84.9%
N=C1CCC(=N)c2c1c(O)c1ccccc1c2O	100%
COC(=O)[C@]12CC[C@@H](C)[C@H](C)[C@@H]1C1=CC[C@@H]3[C@@]4(C)C(C=O)=C[C@@](C)(COC(C)=O)[C@@H]4C(=O)C[C@@]3(C)[C@]1(C)CC2	27.1%
COc1cc(/C=N/Nc2ncc(-c3cc4cc5c(cc4o3)OCO5)s2)cc(OC)c1OC	68.1%
OC(c1cccc(-n2ccc(C(F)(F)F)n2)c1)c1cnccc1NC1CCCCCC1 (stereo unspecified)	-42.6% (active)
COc1ccc(-c2[nH]c(=S)n(C(CC3(C)NCC(=O)N3n3c(-c4ccccc4)cc(C)nc3=S)c3ccc(OC)cc3)c(=O)c2Br)cc1 (stereo unspecified)	55.8%
Cc1ccc(Cl)c(NS(=O)(=O)c2ccc(-c3cnc(C4CC4)o3)cc2)c1	24.1%
O=C(NC(Cc1nnc2n(Cc3ccccc3)c(=O)c3c4c(sc3n12)CCCC4)c1ccc(Cl)cc1)c1ccccc1 (stereo unspecified)	91.8%
Cc1c(O)cc(-c2cnc(N/N=C\c3ccc(Cl)cc3)s2)c(O)c1C	89.9%
CCN(CC)CCn1nc2c3c(cccc3c1=O)-c1ccccc1-2	6.95% (active)
Fc1c[c-]c(-c2ccccn2)c(F)c1.[CH3-].[Pt+2].c1ccc(P(C[PH+](c2ccccc2)c2ccccc2)c2ccccc2)cc1	-71.7% (active)
CCN1C(=O)N(CC)C2Nn3c(s/c(=C\c4cccc([N+](=O)[O-])c4)c3=O)=NC21 (stereo unspecified)	33.5%
N#C/C(=C/C=C/c1cccc(Cl)c1)S(=O)c1ccccc1 (stereo unspecified)	-89.6% (active)
Oc1c(CN2CCCC2)cc(COCc2ccc(Br)cc2)c2cccnc12	-7.1% (active)
O=C(CCCCCCN1CC(=O)N2[C@@H](c3ccccc3Cl)c3[nH]c4ccccc4c3C[C@H]2C1=O)NO	60.1%
COc1ccc(C2CC(c3cccc(OC)c3)=NN2C(=O)c2cc(OC)c(OC)c(OC)c2)cc1 (stereo unspecified)	35.5%
CCc1c2c(nc3ccc(OC(=O)OCc4ccc(B5OC(C)(C)C(C)(C)O5)cc4)cc13)-c1cc3c(c(=O)n1C2)COC(=O)[C@]3(O)CC	-57.2% (active)

Each molecule was assayed on PC-3 prostate in the same assay as above. Conditions: 10 µM unless noted.

Structure (SMILES)	growth
Cc1nn(-c2ccccc2)c(Oc2ccc(Cl)cc2)c1/C=N\N=c1/sc2ccccc2n1C	62.3%
CC(C)Sc1nc(NNC(N)=S)c(C#N)c(-c2ccc(F)cc2)n1	102%
NC(=O)c1ccc[n+](Cc2ccc(Cl)cc2Cl)c1	88.9%
CCCCCCCC/C=C\CCCCCCCCOc1ccccc1CC(=O)NCC[N+](C)(C)C	4.4% (active)
O=C1Nc2ccccc2/C1=C/c1cn(C(=O)c2ccc(Cl)cc2)c2ccccc12	95.7%
O=C1/C(=C\c2cccnc2)SC(=S)N1CCc1ccc(O)cc1	42.2%
COc1ccc(C2C(c3nn[nH]n3)=C(N)Oc3c2ccc2ccccc32)cc1 (stereo unspecified)	65.5%
COc1ccc(NC(=O)CSc2nnc(-c3cc(-c4ccc(S(N)(=O)=O)cc4)nc4ccccc34)n2-c2ccccc2)cc1	65.9%
COc1ccc(-c2csc(C3=C(O)CN(C(C)C)C3=N)n2)cc1OC	35.3%
Cn1cc(-c2csc(-c3ccccc3)n2)c2cccnc21	-16.9% [100 µM] (active)
CCN1CCN(c2cc(C)nc(NCc3cc(Nc4ccnc5cc(Cl)ccc45)ccc3F)n2)CC1	57.6%
C#CCOc1nc(C)cc(C)c1C#N	140%
Cc1cc(O)c(C2=NN(c3ccc(S(N)(=O)=O)cc3)C(c3ccccc3Cl)C2)cc1Cl (stereo unspecified)	10.9%
N#Cc1c(-c2cccc(Cl)c2)cc(-c2cccc(Cl)c2)[nH]c1=O	68.7%
N=c1sc(Cc2ccc(Cl)cc2)cn1CC(=O)c1ccc(F)cc1	75.5%
COc1cc(CCC[P+](c2ccccc2)(c2ccccc2)c2ccccc2)cc2c1OCO2	16.7%
CCCCc1ccc(Nc2ccc(Nc3ccc(CCCC)cc3S(=O)(=O)O)c3c2C(=O)c2ccccc2C3=O)c(S(=O)(=O)O)c1	39.1%
COc1ccc2occ(C3=C(c4c[nH]c5ccccc45)C(=O)N(O)C3=O)c2c1	81.3%
CC1(C)OC2C(CO[Si](C)(C)C(C)(C)C)OC(n3c(I)c(C#C[Si](C)(C)C)c(=O)[nH]c3=O)C2O1 (stereo unspecified)	91.4%

Structure (SMILES)	growth
Cc1ccc(S(=O)(=O)NCC[C@@H]2C[C@H]2c2cc3ccccc3s2)cc1	99.8%
NC[C@H](O)c1ccc(O)c(O)c1	99.7%
C=C(C)[C@@H]1CC[C@]2(C(=O)NC3CCCCC3)CC[C@]3(C)[C@H](CC[C@@H]4[C@@]5(C)CCC(=O)C(C)(C)[C@@H]5CC[C@]43C)[C@@H]12	60.1%
N=C1CCC(=N)c2c1c(O)c1ccccc1c2O	80.3%
COC(=O)[C@]12CC[C@@H](C)[C@H](C)[C@@H]1C1=CC[C@@H]3[C@@]4(C)C(C=O)=C[C@@](C)(COC(C)=O)[C@@H]4C(=O)C[C@@]3(C)[C@]1(C)CC2	13.3%
COc1cc(/C=N/Nc2ncc(-c3cc4cc5c(cc4o3)OCO5)s2)cc(OC)c1OC	21.5%
OC(c1cccc(-n2ccc(C(F)(F)F)n2)c1)c1cnccc1NC1CCCCCC1 (stereo unspecified)	41.2%
COc1ccc(-c2[nH]c(=S)n(C(CC3(C)NCC(=O)N3n3c(-c4ccccc4)cc(C)nc3=S)c3ccc(OC)cc3)c(=O)c2Br)cc1 (stereo unspecified)	66%
Cc1ccc(Cl)c(NS(=O)(=O)c2ccc(-c3cnc(C4CC4)o3)cc2)c1	31.1%
O=C(NC(Cc1nnc2n(Cc3ccccc3)c(=O)c3c4c(sc3n12)CCCC4)c1ccc(Cl)cc1)c1ccccc1 (stereo unspecified)	97.8%
Cc1c(O)cc(-c2cnc(N/N=C\c3ccc(Cl)cc3)s2)c(O)c1C	66.4%
CCN(CC)CCn1nc2c3c(cccc3c1=O)-c1ccccc1-2	26.6%
Fc1c[c-]c(-c2ccccn2)c(F)c1.[CH3-].[Pt+2].c1ccc(P(C[PH+](c2ccccc2)c2ccccc2)c2ccccc2)cc1	-33.2% (active)
CCN1C(=O)N(CC)C2Nn3c(s/c(=C\c4cccc([N+](=O)[O-])c4)c3=O)=NC21 (stereo unspecified)	35.8%
N#C/C(=C/C=C/c1cccc(Cl)c1)S(=O)c1ccccc1 (stereo unspecified)	-55.5% (active)
Oc1c(CN2CCCC2)cc(COCc2ccc(Br)cc2)c2cccnc12	14.4%
O=C(CCCCCCN1CC(=O)N2[C@@H](c3ccccc3Cl)c3[nH]c4ccccc4c3C[C@H]2C1=O)NO	61.8%
COc1ccc(C2CC(c3cccc(OC)c3)=NN2C(=O)c2cc(OC)c(OC)c(OC)c2)cc1 (stereo unspecified)	25.7%
CCc1c2c(nc3ccc(OC(=O)OCc4ccc(B5OC(C)(C)C(C)(C)O5)cc4)cc13)-c1cc3c(c(=O)n1C2)COC(=O)[C@]3(O)CC	14.9%

Reference: PubChem BioAssay (NCI)
